MCF10A rereplic = induces DNA re-replication in MCF 10a normal breast cells; MCF 10A DNA re-replication, Hoechst nuclear intensity, 48 h; Potency, µM (series often up to 46.1 µM), inactives show at the highest dose activity, positive = re-replication, usual class: activators; actives 2.9% (n = 350,000); note: potency is the fitted concentration of half-maximal effect; % of control where 0% means no effect; nearly all actives have a fitted effect of over 50% in size
IL-1B inflam inh = blocks inflammasome-driven IL-1 beta release; THP-1 LPS/ATP IL-1B secretion, AlphaLISA, 16 h; hits give low values; actives 4.7% (n = 360,000); activity change, % at 57.5 µM; in the data active = activity change below about -50%; inconclusive = mostly about -30% to -49%; note: % is set by controls: 0 for no effect and ±100 for the full control effect
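THP-1 cells pretreated 1 hr with compounds (up to 57.5 uM final), then stimulated with LPS (250 ng/mL final) plus ATP (1.25 mM final); secreted IL-1B measured by AlphaLISA after 16 hr, decreased signal indicating inhibition.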
Giardia killer = kills Giardia lamblia | Giardia lamblia trophozoite viability | activity change, % at 7.66 µM, hits read low | AID 540267 | actives 0.15% (n = 340,000); in the data active = activity change below about -80%; inconclusive = between about -30% and that limit;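 note: parasites exposed to compound for two days anaerobically before the ATP read; % is set by controls: 0 for no effect and ±100 for the full control effect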
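Each well holds 100 Giardia trophozoites and compound. After two days (48 hrs) at 37 deg C in anaerobic conditions, ATP is quantified by luminescence.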
Vif-A3F inh = inhibitors of Vif-A3F interaction. HeLa A3F-eYFP + Vif (tagged APOBEC3F with the HIV-1 protein that degrades it), YFP fluorescence increase. actives 0.2% (n = 390,000). Potency, µM (highest dose often 46.1 µM), without a hit: at the highest dose activity, negative = active; note: potency is the fitted concentration of half-maximal effect; % of control where 0% means no effect; nearly all actives have a fitted effect of over 65% in size
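Fluorescence increase (Ex 488/Em 500-530) after overnight compound treatment at 37 deg C flags inhibition of Vif-driven A3F-eYFP loss in stable HeLa A3F-eYFP/Vif cells seeded overnight beforehand.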
SW480 rerep = induces DNA re-replication in SW480 colon adenocarcinoma cells | SW480 DNA re-replication, Hoechst DNA content imaging, 48 h | Potency, µM (doses to about 46.1 µM), for the others: at the highest dose re-replication activation, usual class: activators | actives 1.8% (n = 340,000) | AID 624297; note: potency is the fitted concentration of half-maximal effect; % of control where 0% means no effect; nearly all actives have a fitted effect of over 55% in size
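250 cells/well; 23 nL cpd via pin tool; 48 hr, 37 C, 5% CO2; Hoechst 40 min; imager read of total nuclear intensity, ex 405/em 500-530 nm.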
Vif-APOBEC3G blk = Vif-A3G binding inhibition | actives 0.076% (n = 410,000) | AID 602310 | Potency, µM (top dose mostly 46.1 µM), without a hit: top-dose activity, negative = active, hits mostly inhibitors | Q9HC16 | HeLa A3G-eYFP + Vif (tagged APOBEC3G with the HIV-1 protein that degrades it), YFP fluorescence, overnight; note: potency is the fitted concentration of half-maximal effect; % is set by controls: 0 for no effect and ±100 for the full control effect; nearly all actives have a fitted effect of over 60% in size
Target sequence (Q9HC16 whole entry, looked up): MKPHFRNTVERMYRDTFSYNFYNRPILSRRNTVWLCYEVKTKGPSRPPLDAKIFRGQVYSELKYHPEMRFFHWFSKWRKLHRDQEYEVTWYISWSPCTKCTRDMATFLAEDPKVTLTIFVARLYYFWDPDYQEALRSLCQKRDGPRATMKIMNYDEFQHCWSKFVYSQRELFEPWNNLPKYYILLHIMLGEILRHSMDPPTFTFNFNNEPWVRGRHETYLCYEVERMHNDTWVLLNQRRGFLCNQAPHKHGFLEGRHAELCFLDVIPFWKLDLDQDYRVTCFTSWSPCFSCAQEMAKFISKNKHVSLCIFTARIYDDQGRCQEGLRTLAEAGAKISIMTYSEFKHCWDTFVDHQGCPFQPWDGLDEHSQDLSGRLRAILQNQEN
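Read-out is eYFP fluorescence (Ex 488/Em 500-530) from Vif-expressing HeLa A3G-eYFP cells; more signal means A3G escaped Vif-mediated degradation. Cells plated overnight, compound pinned in, incubated overnight at 37 deg C.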
The depositor's hits bear a star; i = inactive; ? = inconclusive; . = no result shown. Rows were chosen to be rich in hits. Some 6.9% of all compounds tested hit in one or more screens of this group. Unless noted, calls come from the whole dose curve; as a rule, active = well fitted curve in the direction sought with a large enough effect; inconclusive = small, poorly fitted or top-dose-only effect, or another doubt; inactive = no such curve, though single readings can be large; an effect the other way counts as inactive or inconclusive.

SMILES | MCF10A rereplic | IL-1B inflam inh | Giardia killer | Vif-A3F inh | SW480 rerep | Vif-APOBEC3G blk
COc1ccc(-c2csc(N(CCCN(C)C)C(=O)c3ccc(Br)cc3)n2)cc1 | 7.8% | -76.2* | 5.9 | -2.2% | 1.3% | 1.1%
O=C(N/N=C/c1cc(Cl)cc([N+](=O)[O-])c1O)c1ccc2c(c1)OCO2 | ? | 23.3 | -14.6 | -15.2% | 18.4µM* | -7.4%
Cc1cc(C(=O)Nc2sc3c(c2C#N)CCC(C)C3)no1 (configuration not stated) | 9.2µM* | -6.9 | -20.2 | -22.2% | ? | -26.1%
CCCC[C@H]1CCCO[C@@](C(=O)NCc2ccccn2)(C(F)(F)F)C1 | . | . | 20.2 | . | . | 0.7%
CC1CCCCC1NC(=O)c1cc2c(=O)n3ccccc3nc2n1C (configuration not stated) | -3.2% | 18.1 | 25.6 | 0.4% | ? | 0.0%
CCOc1ccc2oc(=O)cc(CN3CCN(c4cc(C)ccc4C)CC3)c2c1 | . | . | . | 4.7% | . | 7.7%
COc1cc(C2CC(=O)Nc3cc4c(cc32)OCCO4)cc(Br)c1OC (configuration not stated) | . | . | . | -7.7% | . | -18.0%
O=C(CN1C(=O)NC(c2ccccc2)(c2ccccc2)C1=O)NCc1ccc(F)cc1 | 3.7% | -54.6* | 5.0 | 6.4% | 0.8% | -13.7%
O=C(CN1CCCC1)Nc1ccc(-c2nc3cc(NC(=O)CN4CCCC4)ccc3o2)cc1 | ? | -55.9* | 26.3 | -1.5% | ? | -4.5%
CCc1ccc(-n2nc(C)c3c(C(=O)Nc4cc(C)c(Cl)cc4OC)cc(C)nc32)cc1 | . | . | . | -0.9% | . | -9.6%
Cc1cc(C2N=C(N)Nc3nc4ccccc4n32)c(C)n1-c1ccccc1Cl (configuration not stated) | 20.0% | -56.3* | 0.2 | -13.5% | ? | -0.8%
O=C(CC(c1cccs1)N1Cc2ccccc2C1=O)Nc1ccc(Cl)cc1 (configuration not stated) | . | . | . | -2.2% | . | 2.1%
Cn1c(=O)[nH]c(=O)c2c1nc(N1CCCCC1)n2CCSc1nc2ccccc2o1 | 13.8% | 2.4 | 11.9 | -8.7% | -2.9% | 2.5%
CCOC(=O)[C@]12CCC=C1N(Cc1cccc3ccccc13)C(=O)[C@H](CC(=O)NCCC(C)C)C2 | . | -54.9* | . | . | . | .
COc1ccc(NC(=O)Nc2nnc(-c3ccncc3)s2)cc1 | 0.1% | -89.6* | 20.5 | -2.4% | -4.6% | 3.6%
Cc1ccc(-c2cc(C(=O)N(Cc3ccc(C(C)(C)C)cc3)Cc3ccco3)no2)cc1 | . | . | . | 0.2% | . | 1.1%
COc1cccc(/C=C/C(=O)NNC(=O)CCN2CCN(Cc3ccccc3)CC2)c1 | ? | -22.2 | -23.4 | -21.1% | 3.66µM* | 1.3%
COc1ccccc1-c1nc2c(c(SCC(=O)Nc3ccccc3F)n1)Cc1c(CO)cnc(C)c1O2 | . | . | . | 5.6% | . | -10.8%
FC(F)(F)c1cccc(NC(=S)N(CCCN2CCCC2)Cc2cccn2Cc2ccc(Cl)cc2)c1 | ? | -89.4* | -15.6 | -16.6% | ? | -22.2%
COc1ccc(-c2ccc(C(C)=O)cc2)cc1C1C2C=CCCC2(C)C(=O)N1Cc1ccccc1 (configuration not stated) | . | . | 4.5 | . | . | -2.2%
Cc1ccc(-n2ncc(C(=O)Nc3ccc4c(c3)OCO4)c2C2CCN(C(=O)OC(C)(C)C)CC2)c(C)c1 | . | . | . | 3.5% | . | 1.1%
O=C(/C=C/c1ccccc1Cl)NNC(=O)c1ccncc1 | 6.3% | -2.1 | 37.2 | -1.4% | ? | -0.8%
CCCCNC(=O)C1CCCN(Cc2nc(-c3ccc(Cl)cc3)oc2C)C1 (configuration not stated) | . | . | . | 1.2% | . | -0.8%
CCN(CC)c1ccc2cc(-c3nc(-c4cc5ccccc5oc4=O)cs3)c(=O)oc2c1 | 10.6% | 7.6 | -25.0 | i | 2.9% | 7.08µM*
O=C(NCCc1ccccc1)c1ccc(CSc2nc3ccncc3n2Cc2ccccc2F)cc1 | . | . | . | 2.7% | . | -2.2%
SMILES | MCF10A rereplic | IL-1B inflam inh | Giardia killer | Vif-A3F inh | SW480 rerep | Vif-APOBEC3G blk
CCN(CC)c1ccc(NC(=O)c2cnn3c(C(F)F)cc(-c4ccccc4)nc23)cc1 | . | . | . | 0.2% | . | 1.9%
c1ccc2c(Nc3ccc(N4CCOCC4)cc3)nc(N3CCOCC3)nc2c1 | ? | -70.3* | -9.6 | -7.3% | ? | 0.8%
COc1ccc(CNC(=O)C(C)n2c(=O)cc(C)c3c(C)nn(-c4ccccc4)c32)cc1 (configuration not stated) | . | . | . | 0.1% | . | -0.4%
CCCCCn1c(=NC(C)=O)c(C#N)cc2c(=O)n3ccccc3nc21 | ? | 14.1 | -4.4 | 1.8% | ? | 0.0%
COc1ccc(OCc2nc(C#N)c(NCCCn3ccnc3)o2)cc1 | -5.0% | 13.2 | 15.5 | 4.3% | -21.7% | 3.6%
CCc1ccc(-c2nc(CN3CCC(C(=O)NCCN(CC)c4ccccc4)CC3)c(C)o2)cc1 | ? | -97.2* | 17.0 | -8.0% | ? | -1.9%
O=C(CCSc1ccc(Cl)cc1)c1cccs1 | ? | -106.4* | -5.2 | -0.2% | ? | -0.9%
O=c1[nH]c2cc([N+](=O)[O-])cc(Cl)c2c2ccccc12 | . | 1.1 | . | -2.3% | . | 0.8%
CNc1c(Cl)cc(/C=C2\C=Cc3ccccc32)cc1Cl | . | . | . | . | . | -4.8%
S=C(NCCCc1cnc[nH]1)NCCCN(Cc1ccc(Cl)cc1)c1ccc(Br)cc1 | . | . | 5.0 | . | . | -10.6%
CC(NC(=O)c1cccnc1)C(=O)O (configuration not stated) | -9.4% | -6.2 | -17.0 | -8.6% | 1.03µM* | 2.0%
Cc1oc(-c2ccc(Cl)cc2)nc1CN1CCC(C(=O)NCc2cccs2)CC1 | 14.9% | -53.9* | 9.6 | -4.7% | 14.0% | 2.0%
CCOC(=O)C1CC(c2ccccc2)=NN1c1ccccc1 (configuration not stated) | . | 14.6 | . | 0.3% | . | -7.8%
CCOC(=O)c1c(C)oc2c1c(/C=N/c1ccccn1)c(O)c1ccccc12 | . | . | -6.5 | . | . | -4.0%
COc1ccc(-n2nc([N+](=O)[O-])c(=NCCC3=CCCCC3)n2O)cc1 | ? | -55.4* | -90.7* | -10.1% | 7.8% | -5.2%
Clc1ccc(CNc2ncnc3[nH]ncc23)c(Cl)c1 | 16.8% | -53.8* | -2.9 | -1.4% | -6.0% | 2.7%
COCC(=O)N(CCc1ccc(OC)cc1)Cc1nc2ccccc2c(=O)[nH]1 | ? | 0.0 | -12.0 | 0.8% | ? | -5.3%
CCCN(CCC)S(=O)(=O)c1ccc(C(=O)N2CCCc3ccccc32)cc1 | 23.1µM* | -13.3 | -7.0 | -11.9% | ? | 1.8%
COc1cc(Nc2nc3ccccc3n3nnnc23)cc(OC)c1OC | 29.1µM* | -1.1 | -9.6 | 6.31µM* | -4.8% | ?
COc1ccc(-c2cc(C(F)(F)F)n3nc(C(=O)N4CCN5CCCC5C4)cc3n2)cc1OC (configuration not stated) | 11.6µM* | -23.6 | -0.8 | -5.5% | ? | -1.5%
